# ± gives the uncertainty stated by the source.
# Tested on: Candidatus Liberibacter solanacearum in potato hairy roots
# Experiment: relative CLso titer (% of untreated control); higher = less inhibition of bacterial titer
# Details: 10 µM; 72 h
# Experimental: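 Primary screen of ~220 Spectrum collection (MicroSource) compounds at 10 µM (0.1% DMSO) on Candidatus Liberibacter solanacearum-infected potato hairy roots in multi-well plates (Gamborg B-5 medium, vacuum infiltrated, 21 °C, dark, 72 h). CLso titer was measured by qPCR of 16S rDNA normalised to potato RPL2 (2^-ddCq), pairwise-standardised against untreated controls, averaged over two biological replicates and expressed as % of untreated.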
row,SMILES,relative CLso titer [%]
1,CCC1(C)CC(=O)NC1=O (stereo not given),119.65 ± 0.011
2,CO[C@@]1(NC(=O)C2SC(=C(C(N)=O)C(=O)O)S2)C(=O)N2C(C(=O)O)=C(CSc3nnnn3C)CS[C@@H]21 (stereo not given in full),138 ± 17
3,CC(NCCc1ccc(O)cc1)C(O)c1ccc(O)cc1 (stereo not given),82.6 ± 20
4,NS(=O)(=O)c1cc(C2(O)NC(=O)c3ccccc32)ccc1Cl (stereo not given),58.5 ± 3.2
5,CCN(CCCc1ccccc1)CCCc1ccccc1,66.9 ± 21
6,CCCCOc1ccc(OCCCN2CCOCC2)cc1,106 ± 37
7,Nc1ncnc2c1ncn2[C@@H]1O[C@H](CO)[C@@H](O)[C@H]1O,51.4 ± 22
8,Clc1ccc(COC(Cn2ccnc2)c2ccc(Cl)cc2Cl)cc1 (stereo not given),101 ± 35
9,Nc1ccn([C@@H]2O[C@H](CO)[C@@H](O)[C@@H]2O)c(=O)n1,83.2 ± 46
10,COC1=CC(=O)C[C@@H](C)[C@]12Oc1c(Cl)c(OC)cc(OC)c1C2=O,67.3 ± 13
11,O=C1NS(=O)(=O)c2ccccc21,73.2 ± 19
12,Cn1nnnc1SCC1=C(C(=O)O)N2C(=O)[C@@H](NC(=O)[C@H](O)c3ccccc3)[C@H]2SC1,133 ± 14
13,CN(C)[C@@H]1C(O)=C(C(N)=O)C(=O)[C@@]2(O)C(O)=C3C(=O)c4c(O)ccc(Cl)c4[C@@](C)(O)[C@H]3C[C@@H]12,35.8 ± 4.5
14,CNC(=C[N+](=O)[O-])NCCSCc1ccc(CN(C)C)o1,109 ± 2.3
15,CC1=C(/C=C/C(C)=C/C=C/C(C)=C\C(=O)O)C(C)(C)CCC1,80.8 ± 13
16,Oc1c(Cl)cc(Cl)cc1Sc1cc(Cl)cc(Cl)c1O,55.8 ± 6.5
17,Clc1ccccc1C(c1ccccc1)(c1ccccc1)n1ccnc1,65.3 ± 14
18,OCCN(CCO)c1nc(N2CCCCC2)c2nc(N(CCO)CCO)nc(N3CCCCC3)c2n1,107 ± 26
19,Nc1ccc(C(=O)Oc2ccccc2)c(O)c1,102 ± 12
20,C[C@]12CC[C@@H]3c4ccc(OC(=O)c5ccccc5)cc4CC[C@H]3[C@@H]1CC[C@@H]2O,155 ± 66

row,SMILES,relative CLso titer [%]
1,CCC(=O)O[C@H]1[C@H](O[C@@H]2[C@@H](C)[C@H](O[C@H]3C[C@@](C)(OC)[C@@H](O)[C@H](C)O3)[C@@H](C)C(=O)O[C@H](CC)[C@@](C)(O)[C@H](O)[C@@H](C)C(=O)[C@H](C)C[C@@]2(C)O)O[C@H](C)C[C@@H]1N(C)C,108 ± 26
2,OC[C@@H](O)[C@@H](O)[C@H](O)[C@H](O)CO,70.5 ± 11
3,CC1=C(/C=C/C(C)=C/C=C/C(C)=C/C(=O)O)C(C)(C)CCC1,132 ± 9.7
4,CN1CCN(CC(=O)N2c3ccccc3C(=O)Nc3cccnc32)CC1,56.9 ± 5.4
5,C[C@@H]1C[C@H]2[C@@H]3CCC4=CC(=O)C=C[C@]4(C)[C@@]3(F)[C@@H](O)C[C@]2(C)[C@@]1(O)C(=O)COP(=O)(O)O,137 ± 29
6,Cn1c(=O)c2c(ncn2CC(O)CO)n(C)c1=O (stereo not given),128 ± 10
7,CN1CCOC(c2ccccc2)c2ccccc2C1 (stereo not given),100 ± 38
8,CO[C@@]12[C@H](COC(N)=O)C3=C(C(=O)C(C)=C(N)C3=O)N1C[C@@H]1N[C@@H]12,85 ± 10
9,O=C(N[C@H](CO)[C@H](O)c1ccc([N+](=O)[O-])cc1)C(Cl)Cl,57.2 ± 12
10,NS(=O)(=O)c1cc2c(cc1Cl)N=CNS2(=O)=O,31 ± 2.7
11,COc1ccc([C@H]2COc3c(ccc(O)c3OC)C2)c(OC)c1O,35.5 ± 2.5
12,CN1CCC[C@@H]1CCO[C@](C)(c1ccccc1)c1ccc(Cl)cc1,44.3 ± 12
13,Cc1cccc(Nc2ccccc2C(=O)O)c1C,98.7 ± 20
14,C[C@@H]1NC(=O)[C@@H](N)CNC(=O)[C@H](C2CCNC(=N)N2)NC(=O)/C(=C/NC(N)=O)NC(=O)[C@H](CNC(=O)CC(N)CCCN)NC1=O.N=C1NCCC([C@@H]2NC(=O)/C(=C/NC(N)=O)NC(=O)[C@H](CNC(=O)CC(N)CCCN)NC(=O)[C@H](CO)NC(=O)[C@@H](N)CNC2=O)N1 (stereo not given in full),63.2 ± 9.8
15,NCCCCCC(=O)O,39.2 ± 4.1
16,CN(C)CCOC(C)(c1ccccc1)c1ccccn1 (stereo not given),109 ± 7.3
17,CC1=C(C(=O)O)N2C(=O)[C@@H](NC(=O)[C@H](N)c3ccccc3)[C@H]2SC1,87.1 ± 16
18,CC(=O)OCC(=O)[C@H]1CC[C@H]2[C@@H]3CCC4=CC(=O)CC[C@]4(C)[C@H]3CC[C@]12C,104 ± 18
19,CN(C)CCCN1c2ccccc2Sc2ccc(Cl)cc21,46.9 ± 8.8
20,COc1cccc2c1C(=O)c1c(O)c3c(c(O)c1C2=O)C[C@@](O)(C(C)=O)C[C@@H]3O[C@H]1C[C@H](N)[C@H](O)[C@H](C)O1,202 ± 6.5

# Reference: the supplement of paper PMC7669877
